AHR activator: AHR activators, primary screen, cell-based, luminescence, luciferase reporter, human. Aryl hydrocarbon receptor (Homo sapiens), P35869. activation, % at 5 µM. AID 2796, 2010. AHR-responsive luciferase reporter cells. 320,000 tested, 2.5% active; in the data active means activation above about 47%;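 further: 0% = vehicle wells and 100% = reference agonist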
hgDAF12 agonist: H. glycines DAF-12 receptor agonists, primary screen, cell-based, luminescence, HEK293, GAL4 fusion, UAS-luciferase. Nuclear hormone receptor DAF-12 (Heterodera glycines), GAL4 fusion. AID 687014, 2013. activation, % at 6.8 µM. HEK293 GAL4-hgDAF12 UAS-luciferase reporter, agonist luminescence; normalized to butyrate control. 370,000 tested, 1.8% active;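 active means activation above a cutoff set at the mean of all screened compounds plus 3 SD, cut at about 10% in these data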;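 further: 0% = DMSO wells and 100% = sodium butyrate wells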
DAX1 inh-1: DAX1 (NR0B1) inhibitors, primary screen, cell-based, HEK293, Gal4-DAX1, luciferase luminescence; Nuclear receptor subfamily 0 group B member 1 (Homo sapiens), P51843; HEK293 Gal4-DAX1 luciferase reporter; inhibition, % at 6.75 µM; 340,000 tested, 0.99% active;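 active means inhibition above the mean over all tested compounds plus 3 SD, cut at about 4.2% in these data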;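 further: 0% = DAX1-transfected cells with DMSO and 100% = empty-vector control cells with DMSO; inhibition shows as a rise in luminescence from relieved DAX1 repression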
Target sequence (P51843 207-470 limits assumed): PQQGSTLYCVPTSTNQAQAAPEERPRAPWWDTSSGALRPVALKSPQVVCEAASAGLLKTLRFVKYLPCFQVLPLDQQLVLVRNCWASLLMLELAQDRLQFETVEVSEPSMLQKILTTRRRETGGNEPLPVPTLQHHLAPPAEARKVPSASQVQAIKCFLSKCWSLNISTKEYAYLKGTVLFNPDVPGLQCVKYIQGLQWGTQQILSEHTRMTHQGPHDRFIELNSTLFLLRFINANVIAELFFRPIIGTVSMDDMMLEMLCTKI
ssDAF-12 act: S. stercoralis DAF-12 nuclear receptor activators, primary screen, cell-based, luminescence, HEK293, GRIP1 co-expression, lit1-tk-luc; Nuclear hormone receptor DAF-12 (Strongyloides stercoralis); 370,000 tested, 1% active; activation, % at 6.8 µM; HEK293 ssDAF-12/GRIP1 lit1-tk-luc reporter; % of 3 µM dafachronic acid response; AID 652126, 2013;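 active means activation above the mean over all tested compounds plus 3 SD, cut at about 0.9% in these data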;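 further: 0% = DMSO-only wells and 100% = 3 µM delta7-dafachronic acid wells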
hcDAF12 agonist: H. contortus DAF-12 nuclear receptor activators, primary screen, cell-based, luminescence, HEK293, lit1-tk-luc reporter. AID 652067, 2013. HEK293 hcDAF-12 lit1-tk-luc reporter; 0% DMSO, 100% Δ7-dafachronic acid. activation, % at 6.8 µM. 370,000 tested, 1.4% active;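 active means activation above the mean of all tested compounds plus 3 SD, cut at about 5.5% in these data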;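 further: 100% = response to 3 µM Δ7-dafachronic acid high control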
DAX1 inh-2: DAX1 (NR0B1) inhibitors on StAR promoter, primary screen, cell-based, luminescence, SF-1 (NR5A1), full-length DAX-1; HEK293T StAR-luciferase reporter, SF-1/DAX-1 repression relief; inhibition, % at 6.8 µM; 370,000 tested, 1.1% active; AID 652010, 2013;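 active means inhibition above the mean over all tested compounds plus 3 SD, cut at about 3.6% in these data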;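 further: 0% = DAX-1 cells with DMSO and 100% = cells lacking DAX-1 with DMSO; higher inhibition means more luminescence from relief of DAX-1 repression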
AHR act confirm: AHR activators, confirmation, cell-based, luminescence, luciferase reporter, human; shares compounds with AHR activator; human cells, AHR-responsive luciferase reporter; activation, % at 9 µM; 2,300 tested, 87% active; AID 2845, 2010; in the data active means activation above about 49%;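 further: HepG2 hepatoma cells carrying a DRE-driven firefly luciferase reporter; 0% = vehicle wells and 100% = reference agonist wells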
PXR act counter: human PXR activators, counter-screen for AHR activator project, cell-based, luciferase luminescence; activation, % at 11.6 µM; shares compounds with AHR activator; cell-based PXR reporter; AID 434939, 2010; 2,300 tested, 88% active; in the data active means activation above about 11%;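 further: human hepatoma DPX-2 cells expressing full-length human PXR; 0% = DMSO and 100% = reference agonist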
Starred values were filed as active, the others as inactive; . = not tested or not shown. Most compounds without a hit are left out; they make up all but 5.7% or so of the library.

SMILES | AHR activator | hgDAF12 agonist | DAX1 inh-1 | ssDAF-12 act | hcDAF12 agonist | DAX1 inh-2 | AHR act confirm | PXR act counter
O=C1C(Cl)=C(N2CCOCC2)C(=O)N1CCc1ccccc1 | 92* | 11* | 2 | 0 | 4 | 1 | 117* | 16*
Cc1ccc(C(=O)Cc2ccccc2)o1 | 2 | 1 | 2 | 0 | -1 | 0 | . | .
Cc1ccc2nc3c(cc2c1)c(NC(=O)c1cccnc1)nn3C | 107* | 1 | 0 | -1 | 1 | 1 | 118* | 25*
COc1cc2[nH]c(-c3cccc(F)c3)cc(=O)c2cc1OC | 91* | -1 | 0 | -1 | -1 | 1 | 54* | .
C=CCc1c(C)nc(-c2ccccc2)nc1Nc1ccccc1O | 121* | -2 | 0 | -1 | 2 | 0 | 88* | 134*
O=C(NCC(=O)N1CCN(c2ccccc2)CC1)c1ccc(Br)o1 | 5 | -1 | 1 | 0 | -1 | 2 | . | .
Cc1onc(-c2c(Cl)cccc2Cl)c1C(=O)NCCc1ccc(S(N)(=O)=O)cc1 | -1 | -1 | -1 | -2 | -1 | 0 | . | .
COc1ccc2[nH]c3c(N4CC(C)OC(C)C4)ncnc3c2c1 (stereo not drawn) | 126* | -4 | . | -2 | -2 | -2 | 94* | 22*
Cc1nn(C)c(C(=O)Nc2ccc(Br)cc2F)c1Br | 88* | . | 1 | . | . | . | 110* | 12*
CCCC(=O)Nc1nc(C)c(-c2csc(Nc3ccccc3OC)n2)s1 | 79* | 0 | -1 | -2 | -1 | 0 | 101* | 34*
Cc1cc2cc(CCNC(=O)CCc3ccccc3)c(=O)[nH]c2cc1C | 11 | -3 | -1 | 0 | -1 | -1 | . | .
CC(=O)C1=C(C)N(Cc2ccc(Br)cc2)C(=S)NC1c1ccc(F)cc1 (stereo not drawn) | . | 0 | . | -1 | -1 | -1 | . | .
N#Cc1ccccc1S(=O)(=O)N1CCN(C(=O)C2CC(=O)N(c3ccc4c(c3)OCCO4)C2)CC1 (stereo not drawn) | 2 | -3 | -1 | -1 | -2 | -1 | . | .
COc1ccc(C(=O)N/N=C/c2ccc3cccc(OCc4ccccc4)c3n2)cc1 | 81* | -5 | -2 | -2 | -2 | -2 | 81* | 22*
Fc1ccc(N/N=C2/CC(c3ccccc3)Oc3ccccc32)c(F)c1 (stereo not drawn) | 98* | 0 | -1 | 0 | 1 | 0 | 90* | 26*
Cc1ccc2c(C)c(C(=O)N3CCN(c4cnccn4)CC3)oc2c1C | 92* | -1 | 0 | 0 | 1 | 1 | 114* | 25*
Cc1cc(=O)oc2cc(OCC(=O)NC3CCCCC3)ccc12 | -4 | 3 | 1 | -1 | 1 | 0 | . | .
COc1cc(C(=O)N2c3ccccc3CCC2C)cc(OC)c1OC (stereo not drawn) | 2 | 0 | -3 | -2 | -4 | -1 | . | .
CC(=O)Nc1cc(-c2ccc(F)cc2)cn2c(-c3ccc(S(C)(=O)=O)cc3)cnc12 | . | 1 | . | -1 | 0 | -2 | . | .
Cc1cccc(NC(=O)c2cc(=O)[nH]c3ccccc23)c1 | 89* | 1 | 1 | -1 | -1 | 0 | 90* | 11*

Compound activity deposited in PubChem by The Scripps Research Institute Molecular Screening Center.
